In all, about 1,300 sequences were measured (“log fluorescence intensity”: median about 8.3, highest 2% from about 12 on). What follows is part of a selection rich in the highest values, with near analogues and random picks from the rest.

The target in the assay is T1, ETS1 (Homo sapiens, UniProt P14921 1-441).
T1 sequence: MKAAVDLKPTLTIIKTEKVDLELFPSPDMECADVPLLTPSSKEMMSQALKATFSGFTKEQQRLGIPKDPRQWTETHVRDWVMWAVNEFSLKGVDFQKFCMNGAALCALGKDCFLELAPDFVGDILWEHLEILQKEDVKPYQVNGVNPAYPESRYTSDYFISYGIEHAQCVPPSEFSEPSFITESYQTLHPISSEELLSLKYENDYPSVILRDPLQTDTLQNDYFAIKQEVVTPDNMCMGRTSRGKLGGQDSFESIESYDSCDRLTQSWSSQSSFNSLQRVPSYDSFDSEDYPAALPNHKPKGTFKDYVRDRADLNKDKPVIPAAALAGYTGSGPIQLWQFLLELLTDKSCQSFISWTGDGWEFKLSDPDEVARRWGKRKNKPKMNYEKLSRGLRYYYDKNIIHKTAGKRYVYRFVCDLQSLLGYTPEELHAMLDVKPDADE
Nature of the assay: custom PBM; custom protein-binding microarray; buffer, salt, pH and temperature not stated; high values mean tight binding. To be noted: dsDNA, one strand shown.
Consider “TTAAGGGAAGACGGTTGTGGTAGTTCCGGGTATTAAGTCTTGATTCGCTTGACGCTGCTG”, for which the binding signal was 8.48 log fluorescence intensity. With “CAGCATAGGACTTCTTCCCTGAACCAATTGATAACCGTCTTGATTCGCTTGACGCTGCTG”, the binding signal is 8.33 log fluorescence intensity.

As for “TACTGACATATATATGCGAATGCACATGAATAGACCGTCTTGATTCGCTTGACGCTGCTG”, the binding signal is 8.43 log fluorescence intensity. The value for “CACTGACTTATATATGCGAATGCACATGAATAGACCGTCTTGATTCGCTTGACGCTGCTG” was 8.35 log fluorescence intensity. With “GATTAATTTCTGCCCTTATTCGCACGTGCAATAACAGTCTTGATTCGCTTGACGCTGCTG”, the binding signal is 8.3 log fluorescence intensity. As for “GGAAACAGGCCCAGGGTAACACCGGAAGTGGGCTTAGTCTTGATTCGCTTGACGCTGCTG”, the binding signal is 11.8 log fluorescence intensity.

In the case of “GCTGCTGCGGTGCATACCCCCCCGGATGTGACCCCGGTCTTGATTCGCTTGACGCTGCTG”, the binding signal was 8.71 log fluorescence intensity.

As for “CACAATTTTTACAGTAATGGAGCACGCGTAACTCCTGTCTTGATTCGCTTGACGCTGCTG”, the binding signal was 8.32 log fluorescence intensity. Turning to “TAAAGCGAAGACGGTTGTGGTAGTTCCGGGTATTAAGTCTTGATTCGCTTGACGCTGCTG”, the binding signal is 8.48 log fluorescence intensity. The value for “TCCGCCTACCAGCTCCACCCACTTCAGGCCTTGTAGGTCTTGATTCGCTTGACGCTGCTG” was 8.47 log fluorescence intensity; that for “GGAAAAAGGCTCAGGGTAACACCGGAAGTGGGCTTAGTCTTGATTCGCTTGACGCTGCTG” was 11.8 log fluorescence intensity. Under “GGAAAAAGGCCCAGGGTCACACCGGAAGTGGGCTTAGTCTTGATTCGCTTGACGCTGCTG” stands 11.9 log fluorescence intensity; under “GGAAAAAGGCCCAGGATAACACCGGAAGTGGGCTTAGTCTTGATTCGCTTGACGCTGCTG”, 12.2 log fluorescence intensity. In the case of “TAAAGGGAAGACGCTTGTGGTAGTTCCGGGTATTAAGTCTTGATTCGCTTGACGCTGCTG”, the binding signal is 8.41 log fluorescence intensity.

As for “GCTGCTGCGGTGCATACCCCACCGGATGTGACCCGGGTCTTGATTCGCTTGACGCTGCTG”, the binding signal is 10.2 log fluorescence intensity. The value for “CGGAAGTGTCGTAAACGTCGGATATCCAGTTCTTCTGTCTTGATTCGCTTGACGCTGCTG” was 8.64 log fluorescence intensity; that for “GGGTATAGGATCCCATCCAACACACGTGTTAAAATGGTCTTGATTCGCTTGACGCTGCTG” was 8.44 log fluorescence intensity; that for “TGTCGGGTAAGGGCATGTAGATCACGTGAATGAAAAGTCTTGATTCGCTTGACGCTGCTG” was 8.41 log fluorescence intensity.

Consider “GCTGCTGCGGTGTATACCCCACCGGATGTGACCCCGGTCTTGATTCGCTTGACGCTGCTG”, for which the binding signal is 10.1 log fluorescence intensity. In the case of “TGTCGGGTAAGGGAATATAGATCACGTGAATGAAAAGTCTTGATTCGCTTGACGCTGCTG”, the binding signal was 8.36 log fluorescence intensity. Under “GCTGCTGCGGTGCATACCTCACCGGATGTGACCCCGGTCTTGATTCGCTTGACGCTGCTG” stands 9.97 log fluorescence intensity; under “CGGAAGTGTCGTAAACGCCGGATATCCGGTTCTTCTGTCTTGATTCGCTTGACGCTGCTG”, 13.1 log fluorescence intensity; under “GGAAAAAGGCCCAGGGTAACACCTGAAGTGGGCTTAGTCTTGATTCGCTTGACGCTGCTG”, 8.36 log fluorescence intensity. For the sequence “GGAAAAAGGCCCACGGTAACACCGGAAGTGGGCTTAGTCTTGATTCGCTTGACGCTGCTG”, the binding signal was 12.2 log fluorescence intensity.

Turning to “GGAAAAAGGCCCAGGGTAACACCGGAAGTGGGCCTAGTCTTGATTCGCTTGACGCTGCTG”, the binding signal is 12.1 log fluorescence intensity. For the sequence “CGGAAGTGTCGTAAACGTCGGATATCTGGTTCTTCTGTCTTGATTCGCTTGACGCTGCTG”, the binding signal was 8.37 log fluorescence intensity. The value for “CGGAAGTGTCGTAAACGTCGTATATCCGGTTCTTCTGTCTTGATTCGCTTGACGCTGCTG” was 11.8 log fluorescence intensity; that for “GTGTATAGGGTCCCATCCAACACACGTGTTAAAATGGTCTTGATTCGCTTGACGCTGCTG” was 8.3 log fluorescence intensity. As for “CGGAAGTGTCGTAAACGTCGGATATCCGGTCCTTCTGTCTTGATTCGCTTGACGCTGCTG”, the binding signal was 12.1 log fluorescence intensity. The value for “TGTCGGGTAAGGGAATGTAGATGACGTGAATGAAAAGTCTTGATTCGCTTGACGCTGCTG” was 8.36 log fluorescence intensity; that for “CGGAAGTGTCTTAAACGTCGGATATCCGGTTCTTCTGTCTTGATTCGCTTGACGCTGCTG” was 11.6 log fluorescence intensity; that for “GCTGCTGCGGTGCGTACCCCACCGGATGTGACCCCGGTCTTGATTCGCTTGACGCTGCTG” was 9.93 log fluorescence intensity.

Regarding “GATTAATTTCTGCCCTTATTCGTACGTGCCATAACAGTCTTGATTCGCTTGACGCTGCTG”, the binding signal is 8.36 log fluorescence intensity. Take “TAAAGGGAAGACGGTTGTGGTAGTTGCGGGTATTAAGTCTTGATTCGCTTGACGCTGCTG”: the binding signal was 8.38 log fluorescence intensity. Regarding “GCTGCTGCGGTGCATACCCCACCGGATGTGACCCCAGTCTTGATTCGCTTGACGCTGCTG”, the binding signal was 10.1 log fluorescence intensity. As to “GGAAAAAGGCCCAGGGGAACACCGGAAGTGGGCTTAGTCTTGATTCGCTTGACGCTGCTG”, the binding signal is 12.1 log fluorescence intensity. As to “CGGAAGTGTCGTAAACGACGGATATCCGGTTCTTCTGTCTTGATTCGCTTGACGCTGCTG”, the binding signal was 12.4 log fluorescence intensity.

Consider “TCCGGCTAACAGCTCCACCCACTTCAGGCCTTGTAGGTCTTGATTCGCTTGACGCTGCTG”, for which the binding signal was 8.32 log fluorescence intensity.

Regarding “GGAAAAAGGCCCATGGTAACACCGGAAGTGGGCTTAGTCTTGATTCGCTTGACGCTGCTG”, the binding signal is 11.9 log fluorescence intensity. The value for “GGAAAAAGGCCCAGGGTAACACCGGAAGTGGGCTTCGTCTTGATTCGCTTGACGCTGCTG” was 12.1 log fluorescence intensity; that for “CAGCATAGGACTTCCTCCCTGAAGCAATTGATAACCGTCTTGATTCGCTTGACGCTGCTG” was 12.7 log fluorescence intensity.

The record behind these values is publication PMC6602471.
